Test results: PubChem BioAssay (Tox21)
Records with an inconclusive call do not appear. Unmarked numbers belong to inactive results. The call rests on the fitted dose curve.

The compounds below were run against Peroxisome proliferator-activated receptor delta (Homo sapiens) (UniProt Q03181) (assay: qHTS assay to identify small molecule agonists of the peroxisome proliferator-activated receptor delta (PPARd) signaling pathway (AID 743212)). Conditions: HEK293H PPARd-UAS-bla, beta-lactamase FRET ratio, 17 h; series mostly up to 62.6 µM; activation: at the top concentration.
Excerpt: U.S. Tox21 Program National Center for Advancing Translational Sciences [NCATS] NIH Chemical Genomics Center [NCGC] U.S. Environmental Protection Agency [EPA] National Institutes of Environmental Health Sciences [NIEHS] National Toxicology Program [NTP] U.S. Food and Drug Administration [FDA] Tox21 Assay Overview: The peroxisome proliferator-activated receptors (PPARs) are lipid-activated transcription factors of the nuclear receptor superfamily with three distinct subtypes namely PPAR alpha, PPAR delta (PPARd) and PPAR gamma. All these subtypes heterodimerizes with Retinoid X receptor (RXR) and have different physiological functions. […] To identify the compounds that activate PPAR-delta signaling, GeneBLAzer PPAR delta UAS-bla HEK293H cell line (Invitrogen, Carlsbad, CA, USA) containing a beta-lactamase reporter gene under the control of an Upstream Activator Sequence (UAS) was used to screen the Tox21 compound library.
Tox21 Assay Protocol Summary: PPARd-bla cells were dispensed at 3000 cells/6uL/well in 1536-well black wall/clear bottom plates using a Multidrop Combi (Thermo Fisher Scientific, Waltham, MA) dispenser. After the assay plates were incubated at 37 C and 5% CO2 for 5 h, 23 nL of compounds dissolved in DMSO, positive controls or DMSO only was transferred to the assay plate by a Pintool station (Kalypsys, San Diego, CA). The assay plates were incubated at 37C for 17 h. After 1 uL of LiveBLAzerTM B/G FRET substrate was added using a Bioraptr Flying Reagent Dispenser (FRD) workstation (Beckman Coulter, Indianapolis, IN, USA), the plates were incubated at room temperature for 2 h, and fluorescence intensity was measured by an Envision plate reader (PerkinElmer, Shelton, CT).
On the % scale 0 is the no-effect control and ±100 the full control effect.

Sequence of Peroxisome proliferator-activated receptor delta (Homo sapiens) (Q03181 whole entry, looked up): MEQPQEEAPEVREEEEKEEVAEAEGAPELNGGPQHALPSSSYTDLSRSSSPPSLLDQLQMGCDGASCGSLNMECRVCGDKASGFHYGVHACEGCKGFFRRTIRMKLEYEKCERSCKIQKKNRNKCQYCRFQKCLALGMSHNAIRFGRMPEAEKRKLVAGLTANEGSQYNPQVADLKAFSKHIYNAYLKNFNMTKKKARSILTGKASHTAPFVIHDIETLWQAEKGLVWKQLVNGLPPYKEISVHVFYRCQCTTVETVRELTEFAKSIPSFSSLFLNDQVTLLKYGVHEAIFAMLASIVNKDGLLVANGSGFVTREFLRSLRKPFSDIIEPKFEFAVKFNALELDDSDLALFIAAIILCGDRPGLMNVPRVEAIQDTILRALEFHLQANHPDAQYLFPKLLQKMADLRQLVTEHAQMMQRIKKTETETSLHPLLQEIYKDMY

Structure (SMILES) | activation
CC1(C)CCC[C@]2(C)[C@H]3CC(=O)O[C@]3(C)CC[C@@H]12 | -2.68%
O=C1CCCCCCCCCCCCCCCO1 | 0.21%
CN(C)[C@@H](CCOc1cccc2ccccc12)c1ccccc1 | 0.584%
Cc1c(F)c(N2CCNC(C)C2)cc2c1c(=O)c(C(=O)O)cn2C1CC1 (stereo not given) | 0.253%
CN1CCCCC1CCN1c2ccccc2Sc2ccc(S(C)=O)cc21 (stereo not given) | -3.97%
Nc1ccc(C(=O)O)c(O)c1 | 0.721%
CC(CO)Oc1ccccc1 (stereo not given) | -2% [at 81.1 µM]
OC[C@@H](O)[C@@H](O)CO | 0.0386%
CCCCCC(C)OC(=O)COc1ccc(Cl)c2cccnc12 (stereo not given) | -1.07%
C[Si](Cl)(c1ccccc1)c1ccccc1 | -5.68%
Nc1ccc(NCCO)c([N+](=O)[O-])c1 | -3.43%
Nc1nc2c(ncn2COCCO)c(=O)[nH]1 | 9.42%
Cl[Si](Cl)(c1ccccc1)c1ccccc1 | -2.72% [at 81.1 µM]
CCCCCCCCCCCCOCCOCCOCCOCCOCCOCCOCCOCCOCCO | 1.75%
COC(=O)Nc1nc2ccc(C(=O)c3ccccc3)cc2[nH]1 | -6.84%
CCC(C)n1ncn(-c2ccc(N3CCN(c4ccc(OC[C@H]5CO[C@](Cn6cncn6)(c6ccc(Cl)cc6Cl)O5)cc4)CC3)cc2)c1=O (stereo not given in full) | -6.02%
NC(=O)c1cccc([N+](=O)[O-])c1 | 0.293%
COc1ccc(-c2coc3cc(O)ccc3c2=O)cc1 | 4.25%
COC(=O)c1ccccc1OC | 1.51%
CC[N+](CC)(CC)CCOC(=O)C(C1CCCC1)C1CCCC1 | 0.399%

Structure (SMILES) | activation
COc1cc(S(=O)(=O)O)c(C)cc1N=Nc1c(O)ccc2cc(S(=O)(=O)O)ccc12 | -1.37%
CN1CCN(Cc2cc(-c3ccc4[nH]c(=O)oc4c3)co2)[C@@H](c2ccc(F)cc2)C1 | 0.319%
[Cu+] | -0.118%
Cc1c(N)cccc1C(F)(F)F | -1.3%
CN(C)CCN1CCN(c2cccc(Cl)c2)C1=O | -0.803%
CCCCOC(=O)CC | 0.255%
C1CCC(SSC2CCCCC2)CC1 | 3.04%
CC(=O)OCC=C(C)C | 0.192%
O=C(O)[C@H](O)[C@@H](O)[C@H](O[C@@H]1O[C@H](CO)[C@H](O)[C@H](O)[C@H]1O)[C@H](O)CO | -0.813%
O=[N+]([O-])c1ccc(O)cc1C(F)(F)F | 3.77%
FC(F)(F)c1cccc(Cl)c1 | 0.184%
CC(C)CCCCCOC(=O)CCS | 5.94%
CCOC(=O)NNc1ccc(N(CC)CC(C)O)nn1 (stereo not given) | 0.571%
OCCN1CCN(CCCN2c3ccccc3Sc3ccc(C(F)(F)F)cc32)CC1 | -11.1%
C/C=C/C=C/COC(=O)C(C)C | 2.67%
CCCCCc1ccc(Cl)cc1 | -0.997%
CCCCCCCC | -1.02%
CC(=O)Oc1cc2c(s1)CCN(C(C(=O)C1CC1)c1ccccc1F)C2 (stereo not given) | -0.0673%
CCCC(=O)OCCc1ccccc1 | 1.59%
CCN(CC)C(=O)c1cc(S(=O)(=O)Cc2ccccc2)c(N2CCC(c3ccccc3)CC2)cc1N(CC)CCN(C)C | -7.9% [at 29.1 µM]
